40 compounds from ChEMBL document CHEMBL3433997, “St. Jude Leishmania screening dataset” (2016) can be followed below.

What is called inhibition is the change of the read-out against control, counted positive when it falls.

The test addresses Glucose transporter (Leishmania mexicana) (UniProt O61059). Briefly: ST_JUDE_LEISH: Cytotoxicity at 2uM final concentration against transgenic Leishmania Mexicana promastigotes LmGT2 that are glucose transport deficient and complemented with the L. Mexicana glucose transporter 2. Activity is measured by DNA content using SYBR green in vitro. It counts as functional.
Take `Cc1[nH]c(C)c([N+](=O)[O-])c(=O)c1-c1ccc(Oc2ccc(OC(F)(F)F)cc2)cc1`: the inhibition came to 1.41%.
Take `O=C(c1cccc(-c2ccc(-c3nc4cc(F)ccc4[nH]3)s2)c1)N1CCCCC1CN1CCC(O)C1` (stereo not given): the inhibition turned out to be 1.75%.
The value for `CCOc1ccc(Cc2c(C)nc3nc(N)nc(N)c3c2C)cc1` was 26%; that for `CC(=O)Nc1nc(C)c(-c2csc(Nc3ccc(Cl)cc3)n2)s1` was -2.23%; that for `CN1CCC(c2ccc(NC(=O)c3ccc(-c4cccc(C(F)(F)F)c4)o3)cc2)CC1` was 1.19%.
Take `Fc1ccc2[nH]c(-c3ccccc3)nc2c1CN1CCC(N2CCCC2)CC1`: the inhibition is 2.29%.
Regarding `Cc1ccc(S(=O)(=O)n2nccc2-c2c(-c3ccc(Cl)cc3)noc2C)cc1`, the inhibition came to 2.23%.
Regarding `O=C(Nc1ccc(Cl)cc1)N[C@H]1CCN(Cc2ccc(OCCCN3CCCCC3)cc2)C1`, the inhibition was 0.1%.
Consider `O=C(NC1c2ccccc2Oc2ccccc21)c1ccccc1O`, for which the inhibition was -0.01%.
For the compound `CNC(=O)c1ccccc1Nc1nc(Nc2ccc(C(=O)O)cc2)ncc1Cl`, the inhibition was determined as 1.39%.
With `CCCCCCN1CCC(NCc2ccc(OCCN3CCCC3)cc2)CC1`, the inhibition is -0.15%.
The value for `CCNc1cc(C(=O)N[C@@H](Cc2ccccc2)[C@H](O)CNC(C)(C)Cc2cccc(OC)c2)cc(N2CCCC2=O)c1` was -0.38%.
Regarding `CCCC[C@@H](C(=O)NCc1ccccc1C(F)(F)F)N1C(=O)CCC1C(=O)Nc1ccc([N+](=O)[O-])cc1` (stereo not given in full), the inhibition is 2.75%.
Turning to `CC(C)c1cccc(OCC2CCN(c3ncc(C(=O)NC4CC4)cc3Cl)CC2)c1`, the inhibition is -0.2%.
As for `O=C(Nc1cc(C(F)(F)F)cc(C(F)(F)F)c1)Nc1ccc(Cl)c(Cl)c1`, the inhibition worked out at 1.22%.
The value for `Cc1ccc(NC(=O)c2cccc(CN3CCCN(CC4CCCCC4)CC3)c2)cc1F` was 0.75%; that for `CCOC(=O)N1CCN(C(=O)Nc2ccc(Cl)cc2)CC1` was 0.32%.
With `COc1cc(-c2nc(-c3ccncc3)c(-c3ccc4c(c3)CCC4=NO)[nH]2)ccc1OCCN1CCCCC1`, the inhibition was 2.76%.
On to `COc1cc2nc(NCCc3ccccc3)nc(NCc3nccs3)c2cc1OC`, for which the inhibition worked out at 0.04%.
As for `CC1(C)NC(=N)N=C(NOCC=Cc2ccccc2)N1`, the inhibition was 3.12%.
For `CCOC(=O)c1cnc2c(OC)cc(OC)c(Cl)c2c1Nc1cccc(C)c1C`, the inhibition is -6.14%.
The value for `Cc1noc(C)c1-c1cccc(CNCc2cccc(-c3cccc(-c4nc5cc(C(F)(F)F)ccc5[nH]4)c3)c2)c1` was 0.61%; that for `Cc1cc(N[C@@H](CC(C)C)C(=O)NCCOc2ccccc2)nc(NCCOc2ccccc2)n1` was 17.1%; that for `Cc1ccc(-c2nc(N3CCN(C(=O)c4ccco4)CC3)c3ccccc3n2)cc1` was 0.1%.
The value for `COc1ccc(CNC(=N)Nc2nc(-c3ccc(OCCCn4ccnc4)cc3)cs2)cc1` was 2.73%; that for `Cc1ccc(Nc2ccnc(Nc3ccc4c(c3)CS(=O)(=O)C4)n2)cc1O` was 4.14%; that for `N#Cc1ccc(N2C[C@@H](OCc3ccccc3)C[C@H]2C(=O)NCCC(c2ccccc2)c2ccccc2)c2ccccc12` was 3.78%.
The value for `CN1CCCC(CN2CCN(Cc3ccc(-c4cccc(-c5nc6ccccc6[nH]5)c4)cc3)CC2)C1` (stereo not given) was 3.47%; that for `Cc1cc(C(F)(F)F)cc(-n2ncc(-c3ccc(C(=O)NCCNCc4ccccc4)cc3)c2N)n1` was -0.24%; that for `O=c1cc(NCC2(CNCc3cn(Cc4ccccc4)c4ccccc34)CCCCC2)[nH]c2ccccc12` was 5.44%.
For the compound `Fc1ccc(CN2CCN(c3ncnc4cc(-c5ccccc5)sc34)CC2)cc1`, the inhibition was -1.83%.
The value for `CC1CCN(Cc2c(O)ccc3c(CN4CCC(C)CC4)c(O)ccc23)CC1` was 6.37%; that for `Cc1ccc(Nc2nnc(SCC(=O)Nc3ccc(CN4CCCC4)cc3)s2)cc1` was 0.85%; that for `COc1c(C2CCN(CCCCNC(=O)c3cc(-c4ccc(C#N)cc4)n[nH]3)CC2)ccc2c1CCCC2` was 1.75%.
The value for `CCOc1c(CCNCCCCNCCc2ccc3ccccc3c2OCC)ccc2ccccc12` was 111%; that for `CN/C(=N\O)NCCN(C)C` was 3.91%; that for `COc1ccc(CCNc2nc(NCc3ccccc3)c3cc(OC)c(OC)cc3n2)cc1OC` was 0.26%.
On to `Cc1cc(N[C@@H](CC(C)C)C(=O)Nc2ccccc2)nc(NCc2ccccc2C)n1`, for which the inhibition is 5.01%.
As for `O=C(Nc1ccc(SC(F)(F)F)cc1)Nc1ccnc2ccccc12`, the inhibition is -2.28%.
Consider `O=[N+]([O-])c1ccc(Nc2nc(N/N=C/c3cc(Cl)cc(Cl)c3O)nc(Nc3ccccc3)n2)cc1`, for which the inhibition was 2.65%.
